Assay results from the supplement of paper PMC10849652.
The full data set covers some 7,900 targets. This sample favours those with a hit. About 0.6% of all pairs of compound and target were hits.

Legend:
Assay in all cases: log2 fold change, soluble protein after heating vs DMSO (PISA); higher = thermal stabilisation; K562 cells, 10 uM, 30 min; active = over 0.2 and 3.5 SD of the protein, either way, in both replicates (recomputed)
[1] = compound: COC1=CC=C(C=C1)CN2C=CC3=C2C=C(C=C3)C(=O)NO
Procedure, shortened: (§1)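 For each measurement, 10 μM compound was applied for 30 min to K562 cells at 2×10^6 cells/mL. Aliquots were heated for 3 min across 48°C-58°C, pooled, and extracted in PBS with 0.5% NP-40 at 4°C; the supernatant after 21,000xg for 90 min was soluble protein. This was quantified by TMTpro 16plex LC-MS/MS with channel sums equalised, and thermal stability was reported relative to control samples from duplicates, on a log2 fold-change scale.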

filanesib = compound: CON(C)C(=O)N1N=C(c2cc(F)ccc2F)S[C@@]1(CCCN)c1ccccc1 [filanesib]
Procedure, shortened: as §1

zotarolimus = compound: CO[C@H]1C[C@@H]2CC[C@@H](C)[C@@](O)(O2)C(=O)C(=O)N2CCCC[C@H]2C(=O)O[C@H]([C@H](C)C[C@@H]2CC[C@H](n3cnnn3)[C@H](OC)C2)CC(=O)[C@H](C)/C=C(\C)[C@@H](O)[C@@H](OC)C(=O)[C@H](C)C[C@H](C)/C=C/C=C/C=C/1C [zotarolimus]
Procedure, shortened: as §1

idasanutlin = compound: COc1cc(C(=O)O)ccc1NC(=O)[C@@H]1N[C@@H](CC(C)(C)C)[C@](C#N)(c2ccc(Cl)cc2F)[C@H]1c1cccc(Cl)c1F [idasanutlin]
Procedure, shortened: as §1

alisertib = compound: COc1cc(Nc2ncc3c(n2)-c2ccc(Cl)cc2C(c2c(F)cccc2OC)=NC3)ccc1C(=O)O [alisertib]
Procedure, shortened: as §1

[2] = compound: COc1cc2nc(-c3cc(F)ccc3O)nc(N[C@@H]3CNC[C@H]3C(C)(C)O)c2cc1OC
Procedure, shortened: as §1

gefitinib = compound: COc1cc2ncnc(Nc3ccc(F)c(Cl)c3)c2cc1OCCCN1CCOCC1 [gefitinib]
Procedure, shortened: as §1

[3] = compound: COc1cccc2cc(-c3nc([C@H]4CC[C@H](C(=O)O)CC4)n4ncnc(N)c34)[nH]c12
Procedure, shortened: as §1

lapatinib = compound: CS(=O)(=O)CCNCc1ccc(-c2ccc3ncnc(Nc4ccc(OCc5cccc(F)c5)c(Cl)c4)c3c2)o1 [lapatinib]
Procedure, shortened: as §1

pictilisib = compound: CS(=O)(=O)N1CCN(Cc2cc3nc(-c4cccc5[nH]ncc45)nc(N4CCOCC4)c3s2)CC1 [pictilisib]
Procedure, shortened: as §1

[4] = compound: CS(=O)(=O)c1ccc(-c2cnc(N)c(C(=O)Nc3ccccc3)n2)cc1
Procedure, shortened: as §1

crizotinib = compound: C[C@@H](Oc1cc(-c2cnn(C3CCNCC3)c2)cnc1N)c1c(Cl)ccc(F)c1Cl [crizotinib]
Procedure, shortened: as §1

[5] = compound: C[C@@H]1COCCN1C2=NC(=NC(=C2)C3(CC3)S(=O)(=O)C)C4=C5C=CNC5=CC=C4
Procedure, shortened: as §1

[6] = compound: C[C@H](C1=CC=C(C=C1)C(=O)NC2=C3C=CNC3=NC=C2)N
Procedure, shortened: as §1

duvelisib = compound: C[C@H](Nc1ncnc2nc[nH]c12)c1cc2cccc(Cl)c2c(=O)n1-c1ccccc1 [duvelisib]
Procedure, shortened: as §1

gandotinib = compound: Cc1cc(Nc2cc(CN3CCOCC3)c3nc(C)c(Cc4ccc(Cl)cc4F)n3n2)n[nH]1 [gandotinib]
Procedure, shortened: as §1

tozasertib = compound: Cc1cc(Nc2cc(N3CCN(C)CC3)nc(Sc3ccc(NC(=O)C4CC4)cc3)n2)n[nH]1 [tozasertib]
Procedure, shortened: as §1

[7] = compound: Cc1cc(SCc2sc(-c3ccc(C(F)(F)F)cc3)nc2C)ccc1OCC(=O)O
Procedure, shortened: as §1

doramapimod = compound: Cc1ccc(-n2nc(C(C)(C)C)cc2NC(=O)Nc2ccc(OCCN3CCOCC3)c3ccccc23)cc1 [doramapimod]
Procedure, shortened: as §1

ispinesib = compound: Cc1ccc(C(=O)N(CCCN)[C@@H](c2nc3cc(Cl)ccc3c(=O)n2Cc2ccccc2)C(C)C)cc1 [ispinesib]
Procedure, shortened: as §1

Measured: log2 fold change

DPYSL2 (UniProt Q16555)
inactive: [1] -0.082 | filanesib 0.006 | zotarolimus -0.06 | idasanutlin 0.029 | alisertib 0.093 | [2] 0.055 | gefitinib -0.041 | [3] 0.038 | lapatinib 0.029 | [4] 0.034 | crizotinib 0.025 | [5] -0.09 | [6] 0.023 | duvelisib 0.33 | gandotinib -0.015 | tozasertib -0.012 | [7] 0.082 | doramapimod 0.069
active: pictilisib 0.262

CTNNB1 (UniProt P35222)
UniProt P35222, sequence (P35222 whole entry, looked up): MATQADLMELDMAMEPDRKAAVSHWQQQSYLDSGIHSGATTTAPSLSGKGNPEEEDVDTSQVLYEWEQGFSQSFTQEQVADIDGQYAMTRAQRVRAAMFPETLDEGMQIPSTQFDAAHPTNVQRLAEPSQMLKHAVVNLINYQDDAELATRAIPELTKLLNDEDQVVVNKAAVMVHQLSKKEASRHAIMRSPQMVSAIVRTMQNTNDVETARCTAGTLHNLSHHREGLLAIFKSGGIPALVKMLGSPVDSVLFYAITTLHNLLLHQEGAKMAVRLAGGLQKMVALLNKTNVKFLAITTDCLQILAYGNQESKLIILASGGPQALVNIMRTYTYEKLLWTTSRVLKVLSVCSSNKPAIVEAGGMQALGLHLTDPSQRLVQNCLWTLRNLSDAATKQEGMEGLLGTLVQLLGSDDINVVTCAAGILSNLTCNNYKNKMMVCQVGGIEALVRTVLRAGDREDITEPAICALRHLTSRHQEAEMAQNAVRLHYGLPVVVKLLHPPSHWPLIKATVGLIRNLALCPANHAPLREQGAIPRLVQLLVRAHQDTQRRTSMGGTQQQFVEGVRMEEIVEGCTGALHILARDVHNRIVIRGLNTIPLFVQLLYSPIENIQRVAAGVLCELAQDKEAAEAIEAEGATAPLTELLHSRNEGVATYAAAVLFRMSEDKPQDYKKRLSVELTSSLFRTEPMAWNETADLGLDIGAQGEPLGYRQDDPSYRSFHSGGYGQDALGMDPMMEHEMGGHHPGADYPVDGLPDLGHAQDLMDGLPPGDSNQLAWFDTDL
active: [4] 0.666
inactive: [1] -0.082 | filanesib 0.174 | zotarolimus 0.029 | idasanutlin -0.056 | alisertib -0.084 | [2] 0.072 | gefitinib -0.001 | [3] 0.054 | lapatinib 0 | pictilisib -0.2 | crizotinib 0.024 | [5] -0.087 | [6] -0.102 | duvelisib 0.086 | gandotinib 0.336 | tozasertib 0.03 | [7] -0.024 | doramapimod 0.047 | ispinesib 0.078

EXOC2 (UniProt Q96KP1)
active: ispinesib -0.394
inactive: [1] 0.015 | filanesib -0.009 | zotarolimus 0.021 | idasanutlin -0.02 | alisertib -0.011 | [2] 0.096 | gefitinib 0.107 | [3] -0.106 | lapatinib -0.037 | pictilisib 0.059 | [4] 0.006 | crizotinib -0.308 | [5] -0.112 | [6] 0.101 | duvelisib -0.081 | gandotinib 0.009 | tozasertib 0.017 | [7] 0.119 | doramapimod 0.06

DMXL1 (UniProt Q9Y485)
inactive: [1] 0.023 | filanesib 0.046 | zotarolimus -0.008 | idasanutlin -0.012 | alisertib -0.003 | [2] 0.02 | gefitinib -0.029 | [3] -0.003 | lapatinib -0.02 | pictilisib -0.015 | [4] -0.012 | crizotinib -0.092 | [5] 0.002 | [6] 0.048 | duvelisib -0.011 | gandotinib -0.013 | tozasertib -0.03 | [7] 0 | doramapimod 0.047 | ispinesib -0.217

DTYMK (UniProt P23919)
UniProt P23919, sequence (P23919 whole entry, looked up): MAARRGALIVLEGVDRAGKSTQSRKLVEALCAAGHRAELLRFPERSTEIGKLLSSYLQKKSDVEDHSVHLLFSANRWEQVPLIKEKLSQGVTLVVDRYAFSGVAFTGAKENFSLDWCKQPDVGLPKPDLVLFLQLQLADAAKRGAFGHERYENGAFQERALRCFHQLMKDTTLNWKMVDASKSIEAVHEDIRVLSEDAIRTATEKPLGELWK
inactive: [1] -0.043 | filanesib -0.09 | zotarolimus -0.023 | idasanutlin -0.065 | alisertib -0.014 | [2] 0.047 | gefitinib -0.108 | [3] 0.152 | lapatinib -0.026 | pictilisib -0.054 | [4] 0.046 | crizotinib -0.146 | [5] 0 | [6] -0.022 | duvelisib 0.094 | gandotinib -0.217 | tozasertib -0.109 | [7] -0.009 | doramapimod -0.025 | ispinesib 0.032

CYP51A1 (UniProt Q16850)
UniProt Q16850, sequence (Q16850 whole entry, looked up): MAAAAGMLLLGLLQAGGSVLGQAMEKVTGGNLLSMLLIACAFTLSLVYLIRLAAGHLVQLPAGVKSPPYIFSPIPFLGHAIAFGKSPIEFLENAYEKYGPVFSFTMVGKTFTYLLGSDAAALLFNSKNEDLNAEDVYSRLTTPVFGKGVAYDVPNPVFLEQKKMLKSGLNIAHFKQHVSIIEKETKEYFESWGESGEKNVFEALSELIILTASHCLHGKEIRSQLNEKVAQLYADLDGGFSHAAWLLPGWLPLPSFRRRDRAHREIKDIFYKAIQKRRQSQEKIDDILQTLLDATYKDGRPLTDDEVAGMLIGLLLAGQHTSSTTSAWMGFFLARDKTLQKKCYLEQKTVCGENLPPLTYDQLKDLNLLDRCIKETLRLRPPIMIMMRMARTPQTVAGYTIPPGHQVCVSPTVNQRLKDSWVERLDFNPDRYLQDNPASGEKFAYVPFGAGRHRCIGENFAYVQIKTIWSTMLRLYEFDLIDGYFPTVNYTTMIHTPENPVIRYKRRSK
active: lapatinib 0.401
inactive: [1] -0.035 | filanesib 0.217 | zotarolimus -0.11 | idasanutlin 0.099 | alisertib -0.025 | [2] -0.005 | gefitinib 0.009 | [3] -0.105 | pictilisib -0.216 | [4] 0.028 | crizotinib 0.12 | [5] -0.162 | [6] 0.147 | duvelisib -0.075 | gandotinib -0.111 | tozasertib -0.031 | [7] 0 | doramapimod 0.156 | ispinesib 0.117

CYFIP1 (UniProt Q7L576)
UniProt Q7L576, sequence (Q7L576 whole entry, looked up): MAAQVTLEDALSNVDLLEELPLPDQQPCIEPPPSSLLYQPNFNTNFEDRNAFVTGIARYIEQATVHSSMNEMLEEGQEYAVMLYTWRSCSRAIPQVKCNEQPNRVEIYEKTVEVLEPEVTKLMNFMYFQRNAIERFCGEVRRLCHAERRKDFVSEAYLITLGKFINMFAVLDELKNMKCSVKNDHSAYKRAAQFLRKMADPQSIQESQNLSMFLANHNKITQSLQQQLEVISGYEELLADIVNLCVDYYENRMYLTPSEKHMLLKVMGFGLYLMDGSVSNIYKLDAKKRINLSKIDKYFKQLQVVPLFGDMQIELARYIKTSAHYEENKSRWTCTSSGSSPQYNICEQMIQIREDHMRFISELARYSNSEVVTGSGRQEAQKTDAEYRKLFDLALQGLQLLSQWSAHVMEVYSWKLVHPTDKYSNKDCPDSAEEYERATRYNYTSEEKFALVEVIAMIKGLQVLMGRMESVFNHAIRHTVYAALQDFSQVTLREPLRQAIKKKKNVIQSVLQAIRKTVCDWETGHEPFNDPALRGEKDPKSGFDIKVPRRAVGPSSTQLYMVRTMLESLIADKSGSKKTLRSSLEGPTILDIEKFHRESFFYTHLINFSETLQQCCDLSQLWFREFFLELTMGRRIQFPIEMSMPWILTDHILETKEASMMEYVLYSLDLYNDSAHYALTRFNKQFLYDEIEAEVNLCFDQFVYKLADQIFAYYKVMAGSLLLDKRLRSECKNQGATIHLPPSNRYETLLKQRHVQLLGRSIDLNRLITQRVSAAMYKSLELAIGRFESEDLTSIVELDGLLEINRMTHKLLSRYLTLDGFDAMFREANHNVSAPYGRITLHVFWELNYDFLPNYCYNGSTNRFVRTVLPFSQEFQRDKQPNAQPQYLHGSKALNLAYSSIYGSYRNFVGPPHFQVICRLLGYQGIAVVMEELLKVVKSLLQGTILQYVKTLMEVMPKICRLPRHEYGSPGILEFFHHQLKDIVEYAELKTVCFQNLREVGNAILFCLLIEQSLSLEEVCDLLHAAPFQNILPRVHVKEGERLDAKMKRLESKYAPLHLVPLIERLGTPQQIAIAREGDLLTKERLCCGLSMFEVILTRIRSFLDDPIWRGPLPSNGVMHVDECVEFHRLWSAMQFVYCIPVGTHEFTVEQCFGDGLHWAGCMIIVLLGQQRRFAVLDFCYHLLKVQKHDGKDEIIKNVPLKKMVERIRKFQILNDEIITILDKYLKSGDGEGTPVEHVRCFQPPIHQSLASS
inactive: [1] 0.053 | filanesib -0.027 | zotarolimus 0.039 | idasanutlin -0.028 | alisertib 0.061 | [2] -0.004 | gefitinib 0.008 | [3] 0.013 | lapatinib 0.023 | pictilisib 0.097 | [4] 0.038 | crizotinib -0.029 | [5] 0.063 | [6] -0.042 | duvelisib 0.031 | gandotinib -0.079 | tozasertib 0 | [7] 0.038 | doramapimod -0.026 | ispinesib 0.031

EIF4E isoform 2 (UniProt P06730)
UniProt P06730, sequence (P06730 whole entry, looked up): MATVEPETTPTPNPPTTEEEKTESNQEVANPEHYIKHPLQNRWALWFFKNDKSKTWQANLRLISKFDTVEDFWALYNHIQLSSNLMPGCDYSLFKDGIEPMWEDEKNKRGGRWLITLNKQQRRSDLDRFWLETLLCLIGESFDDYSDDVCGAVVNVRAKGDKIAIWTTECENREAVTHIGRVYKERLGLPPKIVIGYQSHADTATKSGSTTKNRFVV
active: zotarolimus 0.346 | [3] 0.354 | pictilisib 0.373 | [5] 0.4
inactive: [1] -0.002 | filanesib -0.038 | idasanutlin -0.085 | alisertib -0.083 | [2] 0.039 | gefitinib 0.112 | lapatinib 0.039 | [4] 0.198 | crizotinib 0.165 | [6] -0.099 | duvelisib 0.143 | gandotinib -0.006 | tozasertib 0.003 | [7] -0.02 | doramapimod -0.045 | ispinesib 0.159

DNAJC19 (UniProt Q96DA6)
UniProt Q96DA6, sequence (Q96DA6 whole entry, looked up): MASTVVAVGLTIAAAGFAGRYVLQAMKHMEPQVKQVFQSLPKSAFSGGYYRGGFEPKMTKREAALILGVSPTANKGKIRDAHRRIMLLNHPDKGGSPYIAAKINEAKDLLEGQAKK
inactive: [1] 0.096 | filanesib -0.155 | zotarolimus 0.016 | idasanutlin -0.004 | alisertib -0.022 | gefitinib 0.006 | [3] 0.045 | lapatinib -0.012 | pictilisib 0.025 | [4] 0.008 | crizotinib -0.073 | [5] 0.055 | [6] -0.089 | duvelisib 0.004 | gandotinib 0.011 | tozasertib 0.007 | [7] -0.017 | doramapimod -0.011 | ispinesib -0.069
active: [2] -0.205

ESS2 (UniProt Q96DF8)
UniProt Q96DF8, sequence (Q96DF8 whole entry, looked up): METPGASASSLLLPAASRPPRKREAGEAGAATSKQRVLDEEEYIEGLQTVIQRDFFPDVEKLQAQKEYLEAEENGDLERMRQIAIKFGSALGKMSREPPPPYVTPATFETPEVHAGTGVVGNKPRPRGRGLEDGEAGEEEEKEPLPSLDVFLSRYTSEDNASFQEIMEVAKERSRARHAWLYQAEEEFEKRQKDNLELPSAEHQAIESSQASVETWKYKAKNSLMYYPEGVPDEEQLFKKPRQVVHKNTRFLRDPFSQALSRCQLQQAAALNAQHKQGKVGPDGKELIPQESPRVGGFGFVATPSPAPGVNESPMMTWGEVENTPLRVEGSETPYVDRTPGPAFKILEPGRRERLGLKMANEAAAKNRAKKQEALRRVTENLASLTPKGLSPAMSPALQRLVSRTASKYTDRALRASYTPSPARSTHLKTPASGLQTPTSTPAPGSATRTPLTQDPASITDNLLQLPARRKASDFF
inactive: [1] -0.022 | filanesib 0.046 | zotarolimus -0.019 | idasanutlin 0.052 | alisertib -0.125 | [2] -0.037 | gefitinib -0.088 | [3] 0.005 | lapatinib 0.073 | pictilisib -0.083 | [4] -0.081 | crizotinib -0.079 | [5] 0.016 | [6] 0.031 | duvelisib -0.069 | gandotinib 0.004 | tozasertib -0.029 | [7] -0.044 | doramapimod 0.02 | ispinesib -0.053

EVC2 (UniProt Q86UK5)
inactive: [1] -0.073 | filanesib -0.142 | zotarolimus -0.039 | idasanutlin 0.053 | alisertib -0.066 | [2] -0.146 | gefitinib 0.09 | [3] 0.016 | lapatinib -0.224 | pictilisib -0.194 | [4] 0.022 | crizotinib -0.061 | [5] -0.244 | [6] -0.209 | duvelisib -0.162 | gandotinib 0.071 | tozasertib 0.02 | [7] -0.052 | doramapimod 0 | ispinesib 0.065

EIF3J (UniProt O75822)
UniProt O75822, sequence (O75822 whole entry, looked up): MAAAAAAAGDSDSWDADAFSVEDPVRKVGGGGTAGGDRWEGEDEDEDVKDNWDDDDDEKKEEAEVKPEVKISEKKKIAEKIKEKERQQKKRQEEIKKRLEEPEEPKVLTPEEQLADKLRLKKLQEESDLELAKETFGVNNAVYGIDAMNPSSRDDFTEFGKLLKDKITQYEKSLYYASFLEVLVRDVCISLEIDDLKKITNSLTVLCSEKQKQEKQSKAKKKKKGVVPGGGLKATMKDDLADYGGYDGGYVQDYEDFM
inactive: [1] -0.067 | filanesib -0.086 | zotarolimus 0.007 | idasanutlin -0.042 | alisertib -0.018 | [2] 0.079 | gefitinib -0.004 | [3] -0.057 | lapatinib -0.057 | pictilisib -0.04 | [4] -0.024 | crizotinib -0.012 | [5] 0.009 | [6] -0.035 | duvelisib 0.048 | gandotinib -0.157 | tozasertib 0.038 | [7] 0.005 | doramapimod -0.022 | ispinesib 0.099

DYRK1A isoform 2 (UniProt Q13627)
inactive: [1] -0.061 | filanesib 0.01 | zotarolimus 0.023 | idasanutlin 0 | alisertib -0.03 | [2] 0.004 | gefitinib 0.007 | [3] 0.036 | lapatinib -0.034 | pictilisib 0.017 | [4] 0.008 | crizotinib -0.181 | [5] 0.045 | [6] -0.107 | duvelisib -0.025 | gandotinib -0.102 | tozasertib -0.051 | [7] 0.042 | doramapimod 0.014 | ispinesib -0.059

DNTTIP2 (UniProt Q5QJE6)
UniProt Q5QJE6, sequence (Q5QJE6 whole entry, looked up): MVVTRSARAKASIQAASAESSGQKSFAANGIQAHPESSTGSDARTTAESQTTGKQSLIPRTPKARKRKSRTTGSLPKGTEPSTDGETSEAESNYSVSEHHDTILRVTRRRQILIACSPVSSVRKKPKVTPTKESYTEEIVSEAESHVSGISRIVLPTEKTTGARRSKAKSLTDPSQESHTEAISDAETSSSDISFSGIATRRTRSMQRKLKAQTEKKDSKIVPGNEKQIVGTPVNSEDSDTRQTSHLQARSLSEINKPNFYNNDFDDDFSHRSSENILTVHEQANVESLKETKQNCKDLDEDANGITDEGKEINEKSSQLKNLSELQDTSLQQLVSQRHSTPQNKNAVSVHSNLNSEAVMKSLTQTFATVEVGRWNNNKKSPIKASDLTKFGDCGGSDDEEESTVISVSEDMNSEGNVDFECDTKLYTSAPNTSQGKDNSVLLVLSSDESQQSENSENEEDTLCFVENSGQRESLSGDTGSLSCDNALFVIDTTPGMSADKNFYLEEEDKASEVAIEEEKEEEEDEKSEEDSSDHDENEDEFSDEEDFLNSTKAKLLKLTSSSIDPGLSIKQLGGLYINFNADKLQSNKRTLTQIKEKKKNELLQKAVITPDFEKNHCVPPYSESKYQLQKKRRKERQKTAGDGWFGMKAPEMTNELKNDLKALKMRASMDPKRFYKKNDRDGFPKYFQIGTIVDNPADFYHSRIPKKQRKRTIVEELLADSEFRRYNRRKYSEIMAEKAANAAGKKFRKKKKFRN
inactive: [1] -0.095 | filanesib 0.217 | zotarolimus 0.061 | idasanutlin 0.267 | alisertib -0.072 | [2] -0.09 | gefitinib -0.014 | [3] -0.002 | lapatinib 0 | pictilisib 0.008 | [4] 0.012 | crizotinib -0.028 | [5] -0.051 | [6] 0.268 | duvelisib -0.26 | gandotinib 0.107 | tozasertib -0.037 | [7] 0.052 | doramapimod 0.129 | ispinesib -0.093

DBN1 isoform 3 (UniProt Q16643)
inactive: [1] 0.012 | filanesib 0.182 | zotarolimus 0.074 | idasanutlin 0.061 | alisertib -0.023 | [2] -0.024 | gefitinib 0.05 | [3] 0.084 | lapatinib -0.041 | pictilisib -0.111 | [4] -0.063 | crizotinib 0.088 | [5] -0.075 | [6] 0.044 | duvelisib -0.097 | gandotinib -0.009 | tozasertib 0.158 | [7] -0.02 | doramapimod 0.02 | ispinesib 0.071

CTSB (UniProt P07858)
active: crizotinib -0.508 | ispinesib -0.403
inactive: [1] 0.044 | filanesib -0.16 | zotarolimus 0.044 | idasanutlin 0.032 | alisertib 0.007 | [2] -0.006 | gefitinib 0.024 | [3] 0.03 | lapatinib -0.016 | pictilisib 0.043 | [4] 0.048 | [5] 0.057 | [6] -0.042 | duvelisib 0.016 | gandotinib 0.006 | tozasertib -0.006 | [7] 0.015 | doramapimod -0.014
